Reference: PubChem BioAssay (NCI)
About 83,000 compounds went through this panel and 20% of them were active in at least one assay; those are over-represented in the sample as a whole.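 Each cell line was grown in a 96-well plate and treated with one concentration of compound for 48 hours. Values below 10 were considered active.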 A number with no mark means an inactive call. Calls of active or inactive are those of the source.

tested on: NCI-H522 lung; assay: NCI-60 one-dose screen, 48 h (100 = growth as untreated, 0 = no growth, -100 = all killed); details: 10 µM unless noted
Description: Growth inhibition of the NCI-H522 human Non-Small Cell Lung tumor cell line is measured as a screen for anti-cancer activity. Cells are grown in 96 well plates and exposed to the test compound for 48 hours. Compounds are tested at a single concentration, which is 10^-5 M for most compounds. The reported endpoint is percent growth (GI% or GIPRCNT), where numbers from 0 - 100% represent growth inhibition, and numbers from -100% - 0 represent cell death. For example, a value of 40 represents 60% growth inhibition. A value of 0 means no net growth occurred over the course of the experiment. A value of -40 indicates 40% of cells at the beginning of the experiment died by the end of the experiment. A value of -100 means all cells are dead at the end of the experiment.
NCI-60 Human Tumor Cell Lines Screen was performed using the standard one-dose NCI protocol, which is described in more detail at https://dtp.cancer.gov/discovery_development/nci-60/default.htm.
Compounds with GIPRCNT values below 10 were considered active. Activity score was based on GIPRCNT using the following formula: […]
Score is 0 for GIPRCNT values of 100 or above, 50 for GIPRCNT values of 0, and 100 for GIPRCNT values of -100.

Structure (SMILES)	growth
COc1ccc(-c2nnc(COc3ccc(NS(=O)(=O)c4ccc(OC)cc4)cc3F)o2)cc1	49.2%
COc1ccc(-c2cn[nH]c2-c2cc(OC)c3c(c2)OCCO3)cc1	-22.8% (active)
CCn1c(=O)c2c(=O)c3c4c(oc3oc2c2ccccc21)C(=O)c1ccccc1C4=O	65.5%
COc1ccc2c(c1)C=CC(C#N)N2C(=O)c1ccccc1 (stereo not given)	1.91% (active)
COc1ccc(-n2cnc3c(sc4ncc(Cl)cc43)c2=O)cc1	93.3%
Nc1c(C(=O)c2ccc(F)cc2)sc2nc3c(cc12)CCCC3	-2.9% (active)
CCCCOc1nc2c(C)cccc2cc1C1CNC(=O)c2ccccc2N1 (stereo not given)	44.8%
CCC(c1ccc(OC)cc1)C(CC)c1ccc(O)c(CN2CCCC2)c1 (stereo not given)	22.8%
COc1cc(OC)c(C(=O)/C=C/c2ccc(C(F)(F)F)cc2)c(OC)c1	28.8%
CCO/C=N/NC(=O)c1ccncc1	98%
O=S(=O)(NCCCNc1cc(-c2cn(-c3ccccc3)nc2-c2cccc(O)c2)ccn1)c1cccc2ccccc12	44.5%
COc1ccc2c(c1)NC(=O)CN2c1nc(NC2CC2)nc2ccccc12	-11.9% (active)
CCOC(=O)c1cc(/C(=N\O)c2cc(OC)c(OC)c(OC)c2)n2cc(C)cc(C)c12	-10.6% (active)
COc1ccc(C2=NN(c3ccc(S(N)(=O)=O)cc3)C(c3cn(-c4ccccc4)nc3-c3ccc(Cl)cc3)C2)cc1 (stereo not given)	71.1%
CC/C=C\C[C@H](O)C/C=C1/C(=O)C(Cl)=C[C@@H]1C/C=C\CCCC(=O)OC	-67.1% (active)
CCN1C(=O)N(CC)C2C1NN=c1s/c(=C\c3ccccn3)c(=O)n12 (stereo not given)	15.1%
COc1ccc(C(=O)c2cc(OC)c(OC)c(OC)c2)cc1/C=C/C(=O)c1ccc(O)cc1	-79.3% (active)
O=C(CCCn1c2c(sc3ccccc32)c(=O)n2nnc(-c3ccccc3)c12)NCCc1cnc[nH]1	-95.8% (active)
COc1ncc(-c2ccc3ncnc(Nc4cccc(Cl)c4)c3c2)cc1NS(=O)(=O)C1CC1	12.2%
Nc1c(C(=O)Nc2cccc(C(F)(F)F)c2)sc2nc3c(cc12)CCCCC3	20%

Structure (SMILES)	growth
O=C(CCCn1c(=O)c2sc3ccccc3c2n2nnc(-c3ccccc3)c12)NCCc1cnc[nH]1	-71.9% (active)
Cc1nn(-c2ccc(Cl)cc2)c(=O)n1CCOc1ccccc1Cl	116%
CCSc1nnc(NC(=O)Cc2ccc(Cl)cc2)s1	107%
O=S(=O)(NCCCNc1cc(-c2cn(-c3ccccc3)nc2-c2cccc(O)c2)ccn1)c1ccc(C(F)(F)F)cc1	69.7%
O=C1NC(Cc2c[nH]c3ccccc23)C(=O)N1Cc1ccc(Cl)cc1 (stereo not given)	86.7%
Oc1ccc(N=Cc2ccccc2)cc1	67.7%
OC1CC2c3ccccc3C1c1ccccc12 (stereo not given)	102%
COc1cc(-c2cc(/C=C3\CCCCC3=O)[nH]n2)cc(OC)c1OC	76.9%
Nc1nc(N)c2nc(CNc3ccc(C(=O)CC(CCC(=O)O)C(=O)O)cc3)cnc2n1 (stereo not given)	-9.57% (active)
CCn1cc(C(=O)O)c(=O)c2cc(F)c(N3CCN(S(=O)(=O)c4c(C)cc(C)cc4C)CC3)cc21	86.5%
COc1cc(OC)c(C(=O)/C=C/c2ccc(C#N)cc2)c(OC)c1	-5.25% (active)
CCC(c1ccc(OC)cc1)C(CC)c1ccc(OCC[N+](C)(C)C)cc1 (stereo not given)	35%
Cc1cc2c(C(C)C)c(O)c(O)c(C=NCCCCCCC(=O)O)c2c(O)c1-c1c(C)cc2c(C(C)C)c(O)c(O)c(C=NCCCCCCC(=O)O)c2c1O	9.55% (active)
CC(Br)C(O)c1cc2c(cc1Br)OCO2 (stereo not given)	99.9%
C#CCN1C(=O)/C(=c2\sc3n(c2=O)NC2C(N=3)N(CC)C(=O)N2CC)c2ccccc21 (stereo not given)	52.4%
Cc1ccc2c(c1)ncn2-c1ncnc2c1CC(C)c1ccccc1N2C (stereo not given)	-22.8% (active)
CC(C(=O)n1cc(-c2ccccc2)c(-c2ccccc2)c1)c1ccccc1 (stereo not given)	102%
CC1Cc2c(N(C)C)ncnc2N(C)c2ccc(Cl)cc21 (stereo not given)	13.4%
O=C(/C=C/CN1CCOCC1)Nc1cc2c(Nc3cccc(Cl)c3F)ncnc2cc1OCCOC(F)F	6.03% (active)
COc1cccc(-c2nc3sccn3c2-c2ccnc(NCCCNS(=O)(=O)c3ccccc3)n2)c1	27.3%
